Values joined by “and” are separate entries in the source; they are usually repeats but may differ in a detail not shown here. Identical values can stand only once. Records with an inconclusive call do not appear. A call without a number means that no potency is given here. Where a structure was tested more than once in an assay, its records may differ in their call. Active and inactive are the calls of the source. Unless noted, calls follow the shape of the dose curve; as a rule, active = well fitted curve in the direction sought with a large enough effect in the repeat runs; inconclusive = weak or mixed curves; inactive = no such curve, though single readings can be large; an effect the other way counts as inactive or inconclusive.
Tests used:
[1] = qHTS assay for small molecule agonists of the p53 signaling pathway (AID 651631; calls by dose curve; also: nearly all actives have a fitted effect of over 15% in size; also: potency is read from the fitted curve at half-maximal effect); conditions: HCT-116 p53RE-bla reporter, beta-lactamase FRET ratio, 16 h; series mostly up to 73.3 µM
Outline: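 Readout was fluorescence from the LiveBLAzer FRET substrate, applied for 2 h at room temperature after 16 h compound exposure at 37 °C. Cells were the p53RE-bla HCT-116 line, with beta-lactamase driven by p53 response elements.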

[2] = qHTS assay for small molecules that induce genotoxicity in human embryonic kidney cells expressing luciferase-tagged ATAD5 (AID 651632); conditions: HEK293T ATAD5-luciferase induction, 16 h; series mostly up to 83.3 µM; also: nearly all actives have a fitted effect of over 15% in size; also: potency is read from the fitted curve at half-maximal effect
Outline: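 Quantitative HTS in HEK293T expressing luciferase-tagged ATAD5, whose levels rise upon DNA damage. Exposure ran 16 hr at 37C and 5% CO2, with luminescence read 30 min after Amplite addition at room temperature.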

[3] = qHTS assay for small molecule agonists of the p53 signaling pathway - cell viability (AID 651633; calls by dose curve; also: nearly all actives have a fitted effect of over 30% in size; also: potency is read from the fitted curve at half-maximal effect); conditions: p53RE-bla HCT-116 viability, ATP luminescence, 16 h; series mostly up to 83.3 µM
Outline: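 p53RE-bla cells, seeded at 4,000 per well and rested 5 h at 37 C/5% CO2, received compounds in DMSO for 16 h at 37 C. CellTiter-Glo was then added, and luminescence was read after 30 min at room temperature to gauge cytotoxicity.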

[4] = qHTS assay for small molecules that induce genotoxicity in human embryonic kidney cells expressing luciferase-tagged ATAD5 - cell viability (AID 651634; calls by dose curve; also: nearly all actives have a fitted effect of over 25% in size; also: potency is read from the fitted curve at half-maximal effect); conditions: HEK293T ATAD5-luc cells viability, CellTiter-Fluor, 15.5 h; series mostly up to 83.3 µM
Outline: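 After 15.5 hr incubation with compound at 37C, 5% CO2, HEK293T ATAD5-luciferase cells received CellTiter-Fluor reagent; fluorescence intensity was quantified following 30 min at 37C.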

[5] = qHTS assay for small molecule disruptors of the mitochondrial membrane potential - cell viability (AID 720634; calls by dose curve; also: nearly all actives have a fitted effect of over 20% in size; also: potency is read from the fitted curve at half-maximal effect); conditions: HepG2 viability, ATP luminescence (CellTiter-Glo), 1 h; series mostly up to 83.2 µM
Outline: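 ATP-based luminescent viability readout (CellTiter-Glo, 30 min, room temperature) in HepG2 cells multiplexed with the m-MPI membrane potential dye; compound exposure lasted 1 hr at 37 C.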

[6] = qHTS assay for small molecule disruptors of the mitochondrial membrane potential (AID 720635); conditions: HepG2 mitochondrial membrane potential, Mito-MPS dye ratio; series mostly up to 83.2 µM; also: potency is read from the fitted curve at half-maximal effect
Outline: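 HepG2 cells (2,000/well) attached overnight at 37C, then took compound for 1 hr at 37C, 5% CO2. Mito-MPS dye was added for 30 min; fluorescence was read at 490/535 nm (monomers) and 540/590 nm (aggregates).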

[7] = qHTS assay to test for compound auto fluorescence at 590 nm (red) in HepG2 cells (AID 720674); conditions: HepG2 autofluorescence, red 540/590 nm, 1 h; series mostly up to 91.3 µM
Outline: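 Rose Bengal sodium served as the red fluorophore standard. HepG2 monolayers (overnight attachment, MEM with 10% FBS) were exposed to test compounds for 1 hr at 37 C and read at Ex 540/Em 590 nm.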

[8] = qHTS assay to test for compound auto fluorescence at 535 nm (green) in HepG2 cells (AID 720675); conditions: green autofluorescence 485/535 nm, 1 h; series mostly up to 91.3 µM
[9] = qHTS assay to test for compound auto fluorescence at 590 nm (red) in HEK293 cells (AID 720679); conditions: red autofluorescence 540/590 nm; series mostly up to 91.3 µM
Outline: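 Red channel, Ex/Em 540/590nm; signal expressed as equivalency to Rose Bengal sodium. HEK293, 2,000 cells/well, 10% dialyzed FBS; 23 nL compound pinned after 4-5 hr attachment; overnight 37C/5% CO2 before reading.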

[10] = qHTS assay to test for compound auto fluorescence at 460 nm (blue) in HEK293 cells (AID 720678); conditions: blue autofluorescence 405/460 nm; series mostly up to 91.3 µM; also: potency is read from the fitted curve at half-maximal effect
Outline: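 Blue read-out at excitation 405 nm and emission 460 nm follows overnight compound exposure of HEK293 cells at 37C in 5% CO2. Activity is given as auto fluorescence equivalency to triamterene.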
Tags tell the direction and shape of the fitted curve or compound fluorescence and quenching.

Row | Structure (SMILES) | Potency [1] | Potency [2] | Potency [3] | Potency [4] | Potency [5] | Potency [6] | outcome [7] | outcome [8] | outcome [9] | Potency [10]
1 | OCC1CCCO1 (stereo not drawn) | inactive | inactive | inactive | inactive | inactive | inactive | inactive | inactive | inactive | 
2 | CCOC(=O)[C@H](CCc1ccccc1)N[C@@H](C)C(=O)N1Cc2ccccc2C[C@H]1C(=O)O | inactive | inactive | inactive | inactive | inactive | inactive | inactive | inactive | inactive | inactive
3 | CCCCC(CC)C(=O)OCCOCCOCCOC(=O)C(CC)CCCC (stereo not drawn) | inactive | inactive | inactive | inactive | inactive | inactive and 15.4 µM (active) | inactive | inactive | inactive | 
4 | CC(C)(C)C1CCC(O)CC1 (stereo not drawn) | inactive | inactive | inactive | inactive | inactive | inactive | inactive | inactive | inactive | inactive
5 | OC[C@@H](O)[C@@H](O)[C@H](O)[C@@H](O)CO | inactive | inactive | inactive | inactive | inactive | inactive | inactive | inactive | inactive | 
6 | C=CC(=O)OCCCCCCCC(C)C | inactive | inactive | inactive | inactive | inactive | inactive | inactive | inactive | inactive | inactive
7 | NCc1cccc(CN)c1 | inactive | inactive | inactive | inactive | inactive | inactive | inactive | inactive | inactive | inactive
8 | CCCCNC(N)=O | inactive | inactive | inactive | inactive | inactive | inactive | inactive | inactive | inactive | inactive
9 | OC[C@@H](O)[C@H](O)[C@H](O)[C@@H](O)CO | inactive | inactive | inactive | inactive | inactive | inactive | inactive | inactive | inactive | inactive
10 | CCCCCCOC(C)=O | inactive | inactive | inactive | inactive | inactive | inactive | inactive | inactive | inactive | inactive
11 | O=C(Cl)c1c(Cl)c(Cl)c(C(=O)Cl)c(Cl)c1Cl | inactive | inactive | inactive | inactive | inactive | inactive | inactive | inactive | inactive | inactive
12 | OCCOCCOCCOCCO | inactive | inactive | inactive | inactive | inactive | inactive | inactive | inactive | inactive | inactive
13 | CN(C)c1ccc(C(=N)c2ccc(N(C)C)cc2)cc1 | 4.28 µM (active) and 5.88 µM (active) | inactive | inactive | 48 µM (active) and 46.7 µM (active) | inactive | 27 µM (active) and 46.7 µM (active) | inactive | inactive | inactive | inactive
14 | NCCc1ccc(O)c(O)c1 | inactive | inactive | inactive | inactive | inactive | inactive | inactive | inactive | inactive | 
15 | S=c1nc[nH]c2nc[nH]c12 | 8.41 µM (active) and 5.31 µM (active) | inactive | 1.88 µM (active) and 1.19 µM (active) | inactive | inactive | inactive | inactive | inactive | inactive | inactive
16 | CC(=O)Nc1ccc(C(=O)O)cc1 | inactive | inactive | inactive | inactive | inactive | inactive | inactive | inactive | inactive | inactive
17 | C=C(C)C(=O)OCCC[Si](OC)(OC)OC | inactive | inactive | inactive | inactive | inactive | 76.1 µM (active) and inactive | inactive | inactive | inactive | inactive
18 | Cc1ccc(N)c(S(=O)(=O)O)c1 | inactive | inactive | inactive | inactive | inactive | inactive | inactive | inactive | inactive | inactive
19 | CCc1ccc(O)cc1 | inactive | inactive | inactive | inactive | inactive | 54.7 µM (active) | inactive | inactive | inactive | 
20 | CCCCC(CC)COC(=O)/C=C\C(=O)OCC(CC)CCCC (stereo not drawn) | inactive | inactive | inactive | inactive | inactive | inactive | inactive | inactive | inactive | 
21 | O=C(c1cc(O)c(O)c(O)c1)c1ccc(O)c(O)c1O | 54.3 µM (active) | inactive | 54.3 µM (active) | 54.3 µM (active) and 54.5 µM (active) | inactive | 30.5 µM (active) and 19.3 µM (active) | inactive | inactive | inactive | inactive
22 | CC[Si](OC(C)=O)(OC(C)=O)OC(C)=O | inactive | inactive | inactive | inactive | inactive | inactive | inactive | inactive | inactive | inactive
23 | CC(=O)CCc1ccccc1 | inactive | inactive | inactive | inactive | inactive | inactive | inactive | inactive | inactive | inactive

Row | Structure (SMILES) | Potency [1] | Potency [2] | Potency [3] | Potency [4] | Potency [5] | Potency [6] | outcome [7] | outcome [8] | outcome [9] | Potency [10]
24 | c1ccc2[nH]cnc2c1 | inactive | inactive | inactive | inactive | inactive | inactive | inactive | inactive | inactive | inactive
25 | Nc1nc2ncc(CNc3ccc(C(=O)N[C@@H](CCC(=O)O)C(=O)O)cc3)nc2c(=O)[nH]1 | inactive | inactive | inactive | inactive | inactive | inactive | inactive | inactive | inactive | 44.7 µM [fluorescent] (active)
26 | CC1(C)O[C@@H]2C[C@H]3[C@@H]4C[C@H](F)C5=CC(=O)CC[C@]5(C)[C@H]4[C@@H](O)C[C@]3(C)[C@]2(C(=O)CO)O1 | inactive | inactive | inactive | inactive | inactive | inactive | inactive | inactive | inactive | inactive
27 | CCCCOCCO | inactive | inactive | inactive | inactive | inactive | inactive | inactive | inactive | inactive | 
28 | O=C(Oc1ccccc1)c1ccc(O)cc1 | inactive | inactive | inactive | inactive | 61.1 µM (active) | 61.1 µM (active) | inactive | inactive | inactive | inactive
29 | COC(=O)c1ccccc1O | inactive | inactive | inactive | inactive | inactive | inactive | inactive | inactive | inactive | inactive
30 | CCC(C)C=O (stereo not drawn) | inactive | inactive | inactive | inactive | inactive | inactive | inactive | inactive | inactive | inactive
31 | CC(C)Cc1ccccc1 | inactive | inactive | inactive | inactive | inactive | inactive | inactive | inactive | inactive | inactive
32 | CC(C)(CO)COC(=O)C(C)(C)CO | inactive | inactive | inactive | inactive | inactive | inactive | inactive | inactive | inactive | inactive
33 | O=C(c1ccc(O)cc1)c1ccc(O)cc1O | 27.6 µM (active) | inactive | inactive | inactive | 55 µM (active) | 19.5 µM (active) and 54.5 µM (active) | inactive | inactive | inactive | 
34 | C[C@@H]1O[C@@H](OC[C@H]2O[C@@H](Oc3c(-c4ccc(O)c(O)c4)oc4cc(O)cc(O)c4c3=O)[C@H](O)[C@@H](O)[C@@H]2O)[C@H](O)[C@H](O)[C@H]1O | inactive | inactive | inactive | inactive | inactive | inactive | inactive | inactive | inactive | 
35 | Nc1cc(-c2ccncc2)c[nH]c1=O | inactive | inactive | inactive | inactive | inactive | inactive | inactive | inactive | inactive | 
36 | CCCCCCCCC | inactive | inactive | inactive | inactive | inactive | inactive | inactive | inactive | inactive | inactive
37 | CNC[C@H](O)[C@@H](O)[C@H](O)[C@H](O)CO | inactive | inactive | inactive | inactive | inactive | inactive | inactive | inactive | inactive | inactive
38 | C=C(C)C(=O)OCC(CC)(COC(=O)C(=C)C)COC(=O)C(=C)C | inactive | inactive | inactive | inactive | inactive | inactive | inactive | inactive | inactive | 
39 | O=[N+]([O-])C(CO)(CO)CO | inactive | inactive | inactive | inactive |  |  | inactive | inactive | inactive | inactive
40 | NC(=O)/N=N/C(N)=O | inactive | inactive | inactive | inactive | inactive |  | inactive | inactive | inactive | inactive
41 | CC1Cc2ccccc2N1NC(=O)c1ccc(Cl)c(S(N)(=O)=O)c1 (stereo not drawn) | inactive | inactive | inactive | inactive | inactive | inactive | inactive |  | inactive | inactive
42 | CC#C[C@]1(O)CC[C@H]2[C@@H]3CCC4=CC(=O)CCC4=C3[C@@H](c3ccc(N(C)C)cc3)C[C@@]21C | 21.1 µM (active) and 61.1 µM (active) | inactive | 9.44 µM (active) |  | inactive | 10.6 µM (active) | inactive | inactive | inactive | inactive
43 | CCCCC(CC)COC(=O)CCCCCCCC(=O)OCC(CC)CCCC (stereo not drawn) | inactive | inactive | inactive | inactive | inactive |  | inactive | inactive | inactive | inactive
44 | Oc1ccc(OCc2ccccc2)cc1 | 9.02 µM (active) | 12.7 µM (active) | inactive | inactive | inactive | 10.1 µM (active) and 23.8 µM (active) | inactive |  | inactive | 
45 | C=C(C)C(=O)OCCCCCC | inactive | inactive | inactive | inactive | inactive |  | inactive |  | inactive | inactive
46 | C=C1C2CCC(C2)C1(C)C (stereo not drawn) | inactive | inactive | inactive | inactive | inactive | inactive | inactive |  | inactive | inactive

From PubChem BioAssay (Tox21)
